Measured values from PubChem BioAssay (EPA / NIEHS).
Activity calls are given as the source filed them. Rule for the calls: active = hit-call score of the fitted dose curve at least 0.9, where 1 is the maximum; inactive = score below 0.9.

Assay: ATG_VDRE_CIS: Attagene CIS-FACTORIAL HepG2 Assay for human Vitamin D Receptor Element (VDRE) (AID 2282968)
Conditions: HepG2 VDRE cis-reporter transcription, actives raise or lower the signal
Experimental: ATG_CIS is a cell-based, multiplexed-readout assay that uses HepG2, a human liver cell line, with measurements taken at 24 hours after chemical dosing in a 24-well plate.ATG_VDRE_CIS is one of 52 assay component(s) measured or calculated from the ATG_CIS assay. It is designed to make measurements of mRNA induction, a form of inducible reporter, as detected with fluorescence intensity signals by Reverse transcription polymerase chain reaction (RT-PCR) and Capillary electrophoresis technology.Data from the assay component ATG_VDRE_CIS was analyzed into 1 assay endpoint. This assay endpoint, ATG_VDRE_CIS, was analyzed with bidirectional fitting relative to DMSO as the negative control and baseline of activity. Using a type of inducible reporter, measures of mRNA for gain or loss-of-signal activity can be used to understand the reporter gene at the transcription factor-level as they relate to the gene VDR. Furthermore, this assay endpoint can be referred to as a primary readout, because this assay has produced multiple assay endpoints where this one serves a reporter gene function. To generalize the intended target to other relatable targets, this assay endpoint is annotated to the nuclear receptor intended target family, where the subfamily is non-steroidal.
Human liver HepG2 cells are transiently transfected with multiple reporter transcription units (MRTUs) in 6-well plates using FuGene 6 reagent (Roche; 3 ml FuGene/1 mg DNA). The MRTU constructs are regulated by a cis-regulating element (promoter). […] A major difference between the CIS and TRANS system is that in CIS activities of endogenous TFs are measured, whereas the TRANS assay evaluates changes in activities of exogenous, chimeric NR-Gal4 proteins. […] At the end of 24 hour incubation, total RNA was isolated using TriZol reagent (Invitrogen). The isolated RNA is then reverse-transcribed using oligo(dT) primer and Mo-MLV reverse transcriptase (Invitrogen) with DNAse I (Ambion) treatment for 30 min. The one-tenth of the produced cDNA was amplified by PCR using Taq DNA polymerase (Invitrogen) and two reporter sequence-specific primers. The PCR products were fluorescently labeled by primer extension with 6-arboxyfluorescein (6-FAM) 5'-labeled reporter sequence-specific primer (2 min at 95 C, 20 s at 68 C and 10 min at 72 C) and these products were digested with 5U of HpaI (New England Biolabs) for 2h at 37 C. The fragments were purified using Qiaquick PCR columns (Qiagen), analyzed on an ABI 3130xL genetic analyzer (Applied Biosystems) with peak positions identified by using a set of X-rhodamine (ROX)-labeled MapMarker1000 molecular weight standards (BioVentures). The raw capillary electrophoresis data was processed using Attagraph software (Attagene).

SMILES	outcome	AC50
N#C/C=C/c1ccccc1	inactive	
O=C(O)C(F)(F)OC(F)(F)C(F)(F)OC(F)(F)C(=O)O	inactive	
O=C(O)C(F)(OC(F)(F)C(F)(F)C(F)(F)F)C(F)(F)F (stereo not given)	inactive	
CCCCOCCOP(=O)(OCCOCCCC)OCCOCCCC	inactive	
CCOP(=S)(OCC)SCn1nnc2ccccc2c1=O		1.61 µM (active)
CC(C)CBr	inactive	
CCOC(=O)c1ccccc1N	inactive	
Cc1ccc([N+](=O)[O-])cc1C	inactive	
Cc1c([N+](=O)[O-])cc2c(c1[N+](=O)[O-])C(C)(C)CC2(C)C	inactive	
FC(F)(F)C(F)(C(F)(F)F)C(F)(F)C(F)(F)CC1CO1 (stereo not given)	inactive	
CC(O)C(F)(F)C(F)(F)F (stereo not given)	inactive	
ClC(Cl)c1ccccc1	inactive	
CCOP(=S)(NC(C)C)Oc1ccccc1C(=O)OC(C)C (stereo not given)		1.5 µM (active)
C=C(C)C(=O)OCC1CO1 (stereo not given)	inactive	
c1ccc2c(c1)sc1ccccc12	inactive	
[N-]=[N+]=[N-]	inactive	
CC(Cl)(Cl)C(=O)O	inactive	
c1nc[nH]n1	inactive	
O=C(O)CF	inactive	
CC(=O)c1ccc(-c2ccccc2)cc1		32 µM (active)

SMILES	outcome	AC50
CCOc1ccc(C(C)(C)COCc2cccc(Oc3ccccc3)c2)cc1		5.77 µM (active)
Cc1cccc(N)c1	inactive	
CC(C)(C)c1ccccc1OP(=O)(Oc1ccccc1)Oc1ccccc1	inactive	
O=P(Oc1ccccc1)(Oc1ccccc1)Oc1ccccc1		7.17 µM (active)
CC(Cl)CN(C)C (stereo not given)	inactive	
CCC1(c2ccccc2)C(=O)N=C(O)NC1=O (stereo not given)	inactive	
ClC(Cl)=C(c1ccc(Cl)cc1)c1ccccc1Cl	inactive	
COC(N)=O	inactive	
CCCCc1ccccc1	inactive	
CCCCC(CC)COC(=O)c1c(Br)c(Br)c(Br)c(Br)c1C(=O)OCC(CC)CCCC (stereo not given)	inactive	
CO/N=C(/C(=O)OC)c1ccccc1COc1ccccc1C		13 µM (active)
CC1=C(C(=O)Nc2ccccc2)S(=O)(=O)CCO1		9.33 µM (active)
C=CC(=O)OCC(CC)(COC(=O)C=C)COC(=O)C=C		3.37 µM (active)
Oc1ccccc1Br	inactive	
CC(C)(C)N(NC(=O)c1ccc(Cl)cc1)C(=O)c1ccccc1	inactive	
Nc1ccc2ccccc2c1	inactive	
Clc1ccc(Oc2ccccc2)cc1	inactive	
CCOP(=S)(OCC)SCS(=O)(=O)CC	inactive	
O=C(O)C(F)(F)OC(F)(F)C(F)(F)OC(F)(F)F	inactive	
CCOP(=O)(O)C(N)=O	inactive	
